We go through 23 compounds from PubChem BioAssay (NCATS).

Unmarked numbers belong to inactive results. Results filed as inconclusive are left out. Calls of active or inactive are those of the source. Unless noted, calls follow the shape of the dose curve; as a rule, active = well fitted curve in the direction sought with a large enough effect; inconclusive = small, poorly fitted or top-dose-only effect, or another doubt; inactive = no such curve, though single readings can be large; an effect the other way counts as inactive or inconclusive. Some results are limits rather than exact numbers.

The nature of assay [1]: Cell Viability qHTS for small molecule stabilizers of the endoplasmic reticulum resident proteome (AID 1508629).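 Also: human SH-SY5Y neuroblastoma cells carrying the GLuc-SERCaMP reporter; compound exposure about 46 h in total before the viability read; % is scaled to controls: 0 for no effect and ±100 for the full control effect.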 The settings on record: cell viability counter-screen, 100 nM thapsigargin for final 4 h.
The target of assay [2] is Glucocorticoid receptor (Homo sapiens) (UniProt P04150). The experiment in a line: GR-GFP Redistribution (AID 450;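 active = compounds whose dose series gives a full or clear partial fitted curve of increased nuclear translocation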; also: potency is read from the fitted curve at half-maximal effect). The settings on record: U2OS GR-GFP nuclear translocation, laser cytometry, 2 h.
Sequence of Glucocorticoid receptor (Homo sapiens) (P04150 whole entry, looked up): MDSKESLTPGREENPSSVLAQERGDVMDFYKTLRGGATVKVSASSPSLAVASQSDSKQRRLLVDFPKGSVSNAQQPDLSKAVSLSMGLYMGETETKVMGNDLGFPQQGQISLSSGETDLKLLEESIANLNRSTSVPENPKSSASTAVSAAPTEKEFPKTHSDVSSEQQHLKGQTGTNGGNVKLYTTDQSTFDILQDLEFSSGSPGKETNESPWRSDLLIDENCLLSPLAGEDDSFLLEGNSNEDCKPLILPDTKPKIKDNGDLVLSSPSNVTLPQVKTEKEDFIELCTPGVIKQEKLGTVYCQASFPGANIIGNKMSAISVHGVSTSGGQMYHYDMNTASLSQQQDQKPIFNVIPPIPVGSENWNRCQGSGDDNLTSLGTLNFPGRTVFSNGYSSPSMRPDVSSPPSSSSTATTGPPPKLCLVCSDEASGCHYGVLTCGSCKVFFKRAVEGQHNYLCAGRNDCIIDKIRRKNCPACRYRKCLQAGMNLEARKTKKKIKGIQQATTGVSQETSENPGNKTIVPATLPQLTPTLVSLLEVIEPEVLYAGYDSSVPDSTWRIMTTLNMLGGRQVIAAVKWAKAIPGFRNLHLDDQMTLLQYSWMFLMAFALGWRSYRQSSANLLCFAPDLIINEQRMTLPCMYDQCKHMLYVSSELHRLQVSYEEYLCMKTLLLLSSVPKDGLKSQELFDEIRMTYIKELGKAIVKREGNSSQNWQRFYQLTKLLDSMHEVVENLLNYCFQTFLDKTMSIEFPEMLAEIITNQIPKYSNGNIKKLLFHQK
Assay [3] addresses DNA dC->dU-editing enzyme APOBEC-3G (Homo sapiens) (UniProt Q9HC16). The experiment in a line: qHTS for inhibitors of Vif-A3G interactions: Validation (AID 588379). Also: 0% is about no effect. The settings on record: Vif-A3G protein interaction assay; series mostly up to 46.1 µM. Put shortly: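 Yellow fluorescence (Ex 488, Em 500-530) of Vif-coexpressing HeLa A3G-eYFP cells, scanned by Acumen cytometer, reports blocked A3G degradation. Cells plated at 700/well overnight at 37 deg C before compound addition, then a further overnight compound incubation at 37 deg C.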

The target in assay [4] is DNA repair nuclease/redox regulator APEX1 (Homo sapiens) (UniProt P27695). In words: qHTS Validation Assay for Inhibitors of the Human Apurinic/apyrimidinic Endonuclease 1 (APE1) (AID 1705; also: potency is read from the fitted curve at half-maximal effect). The settings on record: purified APE1 endonuclease activity, fluorescence, titration; series mostly up to 57.1 µM. The method, boiled down: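 Endonuclease activity of human APE1 is followed as dequenching when the enzyme incises a tetrahydrofuran abasic site in a short duplex labelled 5'-TAMRA/3'-BHQ-2 (50 nM final), after 15 min enzyme–compound preincubation at room temperature.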
Sequence of DNA repair nuclease/redox regulator APEX1 (Homo sapiens) (P27695 whole entry, looked up): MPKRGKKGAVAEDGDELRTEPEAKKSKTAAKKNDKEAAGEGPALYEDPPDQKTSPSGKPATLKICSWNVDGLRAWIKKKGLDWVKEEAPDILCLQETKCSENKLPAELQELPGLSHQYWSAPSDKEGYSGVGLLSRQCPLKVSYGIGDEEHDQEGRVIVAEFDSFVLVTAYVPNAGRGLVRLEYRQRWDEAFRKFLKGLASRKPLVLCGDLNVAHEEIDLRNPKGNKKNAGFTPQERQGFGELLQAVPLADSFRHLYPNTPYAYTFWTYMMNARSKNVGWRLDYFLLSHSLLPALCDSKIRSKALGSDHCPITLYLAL

Assay [5] can be described thus: qHTS for differential inhibitors of proliferation of Plasmodium falciparum line 7G8 (AID 1815).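 Also: potency is read from the fitted curve at half-maximal effect; parasite growth measured after three days of incubation.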 The settings on record: Plasmodium falciparum 7G8 proliferation inhibition; series mostly up to 28.7 µM.
Assay [6] is described as follows: qHTS for differential inhibitors of proliferation of Plasmodium falciparum line GB4 (AID 1816).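 Also: potency is read from the fitted curve at half-maximal effect; parasite growth measured after 72 h incubation.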 The settings on record: Potency: Plasmodium falciparum GB4 proliferation inhibition; series mostly up to 28.7 µM.
Assay [7] in a line: qHTS for differential inhibitors of proliferation of Plasmodium falciparum line 3D7 (AID 1876). Also: potency is read from the fitted curve at half-maximal effect. The settings on record: P. falciparum 3D7 proliferation inhibition; series mostly up to 28.7 µM.
Assay [8] can be described thus: qHTS for differential inhibitors of proliferation of Plasmodium falciparum line Dd2 (AID 1882). Also: nearly all actives have a fitted effect of over 65% in size. Also: potency is read from the fitted curve at half-maximal effect. The settings on record: Potency: Plasmodium falciparum Dd2 proliferation inhibition; series mostly up to 28.7 µM. The method, boiled down:
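SYBR Green DNA fluorescence (ex 485, em 535 nm) after overnight lysis quantifies parasite growth; compound exposure lasted 72 h at 37 C on infected red cells at 2.5% hematocrit, 0.3% parasitemia (final). Artemisinin 0.29 uM and vehicle wells define normalization.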
(In qHTS, concentration-response curves come from the screen itself.)

A short description of assay [9]: qHTS for differential inhibitors of proliferation of Plasmodium falciparum line W2 (AID 1883).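 Also: potency is read from the fitted curve at half-maximal effect; parasites grown with compound for 72 h before lysis and staining.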 The settings on record: Potency: Plasmodium falciparum W2 proliferation inhibition; series mostly up to 28.7 µM.
Assay [10] in a line: qHTS for differential inhibitors of proliferation of Plasmodium falciparum line HB3 (AID 1886).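 Also: potency is read from the fitted curve at half-maximal effect; parasites grown with compound for 72 h before SYBR Green readout.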 The settings on record: Potency: Plasmodium falciparum HB3 proliferation inhibition; series mostly up to 28.7 µM.
Assay [11] addresses Ferritin light chain (Equus caballus) (UniProt P02791). In words: qHTS Validation Assay for Identification of Novel General Anesthetics (AID 2323). Also: % is scaled to controls: 0 for no effect and ±100 for the full control effect. The settings on record: horse apoferritin, anesthetic-site fluorescent probe displacement; series mostly up to 76.9 µM. Put shortly:
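Apoferritin from horse spleen (10 uM) was mixed with 1-aminoanthracene at 50% saturation in PBS, then compounds were added. After 10 min at room temperature, fluorescence was read (ex 380 nm, em 535 nm) and normalized to free-probe and complex controls.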

Assay [12] concerns the target ATP-dependent DNA helicase Q1 (Homo sapiens) (UniProt P46063). In words: qHTS Validation Assay for Inhibitors of RecQ-Like Dna Helicase 1 (RECQ1) (AID 2353).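 Also: plate controls were DMSO vehicle for no effect and enzyme-free control for full effect.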 The settings on record: recombinant RECQ1 helicase DNA unwinding assay; series mostly up to 25.6 µM. The method, boiled down:
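RECQ1T1 50 nM; forked duplex (20 bp + 30-nt ss tails) 200 nM, ATP 2 mM final; pH 8.0, 2 mM MgCl2, 2.5 ug/ml poly(dI-dC); 15 min compound preincubation; discontinuous kinetic read over 2 h at RT.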

Assay [13] can be described thus: Quantitative high throughput screen for delayed death inhibitors of the malarial parasite plastid, 96 hour incubation (AID 488745). Also: nearly all actives have a fitted effect of over 70% in size. Also: potency is read from the fitted curve at half-maximal effect. The settings on record: Plasmodium falciparum growth; series mostly up to 28.7 µM. The method, boiled down:
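Readout is firefly luciferase luminescence from an integrated reporter in P. falciparum; lower signal marks inhibited growth. Cultures at 2% hematocrit and 0.1% parasitemia were treated with compound across two generations (96 h, 37 C, 5% CO2).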

Assay [14] in a line: Quantitative high throughput screen for delayed death inhibitors of the malarial parasite plastid, 48 hour incubation (AID 488752). Also: nearly all actives have a fitted effect of over 65% in size. Also: potency is read from the fitted curve at half-maximal effect. The settings on record: Plasmodium falciparum growth; series mostly up to 28.7 µM. Put shortly:
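First, compound was pinned into RPMI 1640 medium containing 0.5% Albumax. Next, reporter-parasite-infected erythrocytes were added to 2% hematocrit and 0.1% parasitemia. After 48 h at 37 C under 5% CO2, luciferase detection reagent was added and luminescence read.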

Assay [15] addresses M-phase phosphoprotein 8 (Homo sapiens) (UniProt Q99549). The experiment in a line: qHTS Validation Assay for Inhibitors for MPP8 Chromodomain Interactions with Methylated Histone Tails (AID 488949). Also: nearly all actives have a fitted effect of over 55% in size. Also: potency is read from the fitted curve at half-maximal effect. The settings on record: AlphaScreen MPP8 binding to H3K9me3 peptide; series mostly up to 114 µM. Put shortly: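 Disruption of the preformed MPP8–trimethyl-H3K9 peptide complex (both 50 nM, 30 min, RT) is measured after 30 min compound exposure, using AlphaScreen proximity beads; aurintricarboxylic acid titration serves as plate control.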

Assay [16] addresses Transient receptor potential cation channel subfamily V member 1 (Homo sapiens) (UniProt Q8NER1). The experiment in a line: HTS Assay for Compounds that Act as Enhancers of the Vanilloid Receptor 1 (AID 488979). Also: 0% is about no effect. The settings on record: TRPV1-expressing cells, enhancer of channel activity; series mostly up to 41.7 µM. The method, boiled down: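 TRPV1 cells loaded with Fluo-8 calcium dye; compound added and Ca2+ signal (ex 480/em 520 nm) followed 3 min, then capsaicin at EC20 added and read 2 more min to detect enhancement.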

For assay [17], the target named is Cytochrome P450 2C19 (Homo sapiens) (UniProt P33261). In words: qHTS Assay for Inhibitors and Substrates of Cytochrome P450 2C19 (AID 899). Also: nearly all actives have a fitted effect of over 60% in size. Also: potency is read from the fitted curve at half-maximal effect. The settings on record: recombinant CYP2C19, luciferin-H EGE luminescence; series mostly up to 57.1 µM. The method, boiled down:
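Signal comes from luciferase acting on luciferin released by CYP2C19-mediated hydroxylation of Luciferin-H EGE, 10uM (KM). Assay mix: 5nM enzyme, 50mM KPO4; 60 min at 37C with NADPH regeneration. Data normalized against 57uM ketoconazole.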

A short description of assay [18]: Confirmation and Secondary Assay for Modulators of Hemoglobin Beta Chain Splicing at IVS2 654 locus (AID 910).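 Also: HeLa cells stably carrying EGFP split by mutant beta-globin IVS2-654 intron; % of control where 0% means no effect.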 The settings on record: HeLa EGFP-654 splicing reporter, GFP fluorescence, 48 h; series mostly up to 46.1 µM. The method, boiled down: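 HeLa cells stably expressing EGFP interrupted by β-globin IVS2-654 intron, seeded overnight in Opti-MEM/2% FCS, then treated 2 days at 37 °C. Restored splicing read as total peak GFP intensity per well by laser scanning cytometry (488 nm excitation, 500–520 nm emission); 500 nM antisense PNA as control.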

Assay [19] in a line: Confirmation and Secondary Assay for Modulators of Hemoglobin Beta Chain Splicing at IVS2 705 locus (AID 930).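 Also: HeLa cells stably expressing the EGFP-705 splicing reporter; GFP fluorescence per well restored by corrected splicing of the IVS2-705 intron in EGFP; % of control where 0% means no effect.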 The settings on record: HeLa EGFP-705 splicing reporter, GFP fluorescence, 48 h; series mostly up to 46.1 µM. The method, boiled down: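 Stable HeLa line with EGFP disrupted by mutant beta-globin intron 2 (705). Overnight attachment, then 2 days of compound at 37C, 5% CO2. Signal: peak GFP intensity summed over objects 5-250 µm.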

The target of assay [20] is Voltage-gated inwardly rectifying potassium channel KCNH2 (Homo sapiens) (UniProt Q12809). The experiment in a line: qHTS Assay for Small Molecule Inhibitors of the Human hERG Channel Activity (AID 588834).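 Also: lower thallium flux fluorescence means stronger hERG block; nearly all actives have a fitted effect of over 50% in size.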 Also: potency is read from the fitted curve at half-maximal effect. The settings on record: U2OS BacMam hERG, FluxOR thallium flux fluorescence; series mostly up to 92.2 µM. The method, boiled down:
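Cells were infected with hERG-BacMam virus for 4 hrs at room temperature, grown overnight, then seeded at 2000/well. After dye loading and roughly 10 min compound treatment, thallium influx was triggered and fluorescence recorded.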

Sequence of Cytochrome P450 2C19 (Homo sapiens) (P33261 whole entry, looked up): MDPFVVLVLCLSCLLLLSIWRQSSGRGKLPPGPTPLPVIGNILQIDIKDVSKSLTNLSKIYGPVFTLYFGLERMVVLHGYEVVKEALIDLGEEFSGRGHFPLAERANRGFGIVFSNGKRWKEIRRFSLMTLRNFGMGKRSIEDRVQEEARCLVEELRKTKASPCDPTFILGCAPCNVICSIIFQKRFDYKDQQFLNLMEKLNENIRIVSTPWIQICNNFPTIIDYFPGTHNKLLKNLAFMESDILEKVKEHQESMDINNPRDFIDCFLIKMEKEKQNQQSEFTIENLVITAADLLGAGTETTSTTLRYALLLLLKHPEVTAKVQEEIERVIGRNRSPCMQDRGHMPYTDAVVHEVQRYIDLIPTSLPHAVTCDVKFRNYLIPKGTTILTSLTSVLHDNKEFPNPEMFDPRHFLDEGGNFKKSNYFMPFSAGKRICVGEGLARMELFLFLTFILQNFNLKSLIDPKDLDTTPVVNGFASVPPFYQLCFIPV
Sequence of Ferritin light chain (Equus caballus) (P02791 2-175 limits assumed): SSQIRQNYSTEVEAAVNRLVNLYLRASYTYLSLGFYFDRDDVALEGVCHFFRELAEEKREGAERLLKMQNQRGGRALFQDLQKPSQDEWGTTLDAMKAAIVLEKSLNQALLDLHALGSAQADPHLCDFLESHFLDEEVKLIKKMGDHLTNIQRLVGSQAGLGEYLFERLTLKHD
Sequence of Voltage-gated inwardly rectifying potassium channel KCNH2 (Homo sapiens) (Q12809 whole entry, looked up): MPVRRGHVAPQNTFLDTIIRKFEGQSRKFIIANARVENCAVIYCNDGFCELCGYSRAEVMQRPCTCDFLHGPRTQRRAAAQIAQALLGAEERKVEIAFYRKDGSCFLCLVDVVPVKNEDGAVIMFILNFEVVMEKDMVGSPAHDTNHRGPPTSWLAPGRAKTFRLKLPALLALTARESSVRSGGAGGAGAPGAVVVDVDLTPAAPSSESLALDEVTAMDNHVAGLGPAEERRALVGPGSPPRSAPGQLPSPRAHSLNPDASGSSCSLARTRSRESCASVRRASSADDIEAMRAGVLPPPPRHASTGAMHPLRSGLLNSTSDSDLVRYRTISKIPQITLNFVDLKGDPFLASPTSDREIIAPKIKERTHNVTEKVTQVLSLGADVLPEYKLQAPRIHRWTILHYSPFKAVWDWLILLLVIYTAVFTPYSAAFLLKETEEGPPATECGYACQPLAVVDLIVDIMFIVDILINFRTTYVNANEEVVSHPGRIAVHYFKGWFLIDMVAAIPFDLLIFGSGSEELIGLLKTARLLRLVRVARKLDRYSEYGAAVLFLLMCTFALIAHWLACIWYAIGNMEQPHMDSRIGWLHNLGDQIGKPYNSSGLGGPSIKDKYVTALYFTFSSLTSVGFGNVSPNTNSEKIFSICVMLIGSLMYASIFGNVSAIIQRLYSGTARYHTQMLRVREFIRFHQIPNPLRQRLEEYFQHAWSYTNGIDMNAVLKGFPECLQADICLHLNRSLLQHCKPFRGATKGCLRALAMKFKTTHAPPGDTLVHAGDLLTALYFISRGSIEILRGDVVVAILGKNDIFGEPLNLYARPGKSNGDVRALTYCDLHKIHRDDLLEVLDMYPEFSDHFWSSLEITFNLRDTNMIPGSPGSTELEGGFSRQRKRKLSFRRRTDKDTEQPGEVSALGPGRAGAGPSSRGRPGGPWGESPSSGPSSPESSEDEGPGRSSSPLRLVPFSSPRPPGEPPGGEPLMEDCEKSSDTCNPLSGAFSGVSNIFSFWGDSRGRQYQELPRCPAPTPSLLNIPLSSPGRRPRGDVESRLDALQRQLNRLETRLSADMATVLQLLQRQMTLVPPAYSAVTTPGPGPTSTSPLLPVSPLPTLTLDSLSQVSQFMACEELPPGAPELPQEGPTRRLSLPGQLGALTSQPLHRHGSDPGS
Sequence of DNA dC->dU-editing enzyme APOBEC-3G (Homo sapiens) (Q9HC16 whole entry, looked up): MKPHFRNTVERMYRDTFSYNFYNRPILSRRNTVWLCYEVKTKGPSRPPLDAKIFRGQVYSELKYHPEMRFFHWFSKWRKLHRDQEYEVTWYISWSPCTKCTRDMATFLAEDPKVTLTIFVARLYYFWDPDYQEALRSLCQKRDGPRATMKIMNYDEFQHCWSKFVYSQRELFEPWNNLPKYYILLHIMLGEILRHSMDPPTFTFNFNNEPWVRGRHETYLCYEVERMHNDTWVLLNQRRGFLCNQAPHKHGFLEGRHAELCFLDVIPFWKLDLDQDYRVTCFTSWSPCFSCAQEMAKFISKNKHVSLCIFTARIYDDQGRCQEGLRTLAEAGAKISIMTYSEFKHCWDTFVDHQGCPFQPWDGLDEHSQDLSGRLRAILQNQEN
Sequence of Transient receptor potential cation channel subfamily V member 1 (Homo sapiens) (Q8NER1 whole entry, looked up): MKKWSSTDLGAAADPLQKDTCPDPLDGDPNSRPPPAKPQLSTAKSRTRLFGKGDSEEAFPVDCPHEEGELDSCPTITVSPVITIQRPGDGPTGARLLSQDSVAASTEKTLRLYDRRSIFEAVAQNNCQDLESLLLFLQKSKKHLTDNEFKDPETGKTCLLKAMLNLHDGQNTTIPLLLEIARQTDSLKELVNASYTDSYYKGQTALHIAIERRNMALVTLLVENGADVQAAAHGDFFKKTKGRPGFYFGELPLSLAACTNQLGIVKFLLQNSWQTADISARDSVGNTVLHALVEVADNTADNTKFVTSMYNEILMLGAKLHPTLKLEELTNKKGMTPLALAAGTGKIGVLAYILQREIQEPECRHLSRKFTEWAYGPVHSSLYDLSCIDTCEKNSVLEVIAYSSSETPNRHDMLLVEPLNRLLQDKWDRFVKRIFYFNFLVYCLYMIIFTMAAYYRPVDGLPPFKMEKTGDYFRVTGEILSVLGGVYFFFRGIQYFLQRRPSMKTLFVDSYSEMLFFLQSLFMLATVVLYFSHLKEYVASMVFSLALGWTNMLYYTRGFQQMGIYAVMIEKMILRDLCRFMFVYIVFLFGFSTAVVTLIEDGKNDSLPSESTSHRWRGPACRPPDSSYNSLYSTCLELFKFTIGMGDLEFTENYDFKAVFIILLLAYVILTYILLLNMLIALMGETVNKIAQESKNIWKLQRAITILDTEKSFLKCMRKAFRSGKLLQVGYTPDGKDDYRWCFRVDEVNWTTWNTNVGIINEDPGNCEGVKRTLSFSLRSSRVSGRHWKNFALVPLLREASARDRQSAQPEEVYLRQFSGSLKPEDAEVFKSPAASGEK
Sequence of M-phase phosphoprotein 8 (Homo sapiens) (Q99549 whole entry, looked up): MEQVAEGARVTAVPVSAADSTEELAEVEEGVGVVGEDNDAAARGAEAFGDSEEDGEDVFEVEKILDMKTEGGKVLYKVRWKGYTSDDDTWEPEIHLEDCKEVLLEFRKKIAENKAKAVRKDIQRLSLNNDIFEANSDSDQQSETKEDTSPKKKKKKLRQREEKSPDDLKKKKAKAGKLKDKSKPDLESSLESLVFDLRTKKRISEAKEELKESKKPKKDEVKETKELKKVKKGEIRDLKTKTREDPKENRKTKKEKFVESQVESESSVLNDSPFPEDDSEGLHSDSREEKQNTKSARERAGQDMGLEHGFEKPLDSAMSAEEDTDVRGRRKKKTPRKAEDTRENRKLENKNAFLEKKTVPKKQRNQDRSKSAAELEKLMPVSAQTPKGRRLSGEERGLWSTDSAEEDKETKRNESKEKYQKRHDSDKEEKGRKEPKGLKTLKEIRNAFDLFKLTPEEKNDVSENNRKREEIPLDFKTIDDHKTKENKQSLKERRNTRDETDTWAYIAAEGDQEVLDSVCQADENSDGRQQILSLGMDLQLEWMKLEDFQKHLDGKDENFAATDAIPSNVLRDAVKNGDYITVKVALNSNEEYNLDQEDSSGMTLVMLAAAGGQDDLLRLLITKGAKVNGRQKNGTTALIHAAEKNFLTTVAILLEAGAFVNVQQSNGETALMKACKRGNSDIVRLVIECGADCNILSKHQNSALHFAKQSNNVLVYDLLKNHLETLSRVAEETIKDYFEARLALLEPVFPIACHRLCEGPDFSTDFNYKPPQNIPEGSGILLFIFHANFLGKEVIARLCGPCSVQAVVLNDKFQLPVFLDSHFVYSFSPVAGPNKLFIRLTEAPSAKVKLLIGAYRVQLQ

For the compound `c1ccc(N2CC[C@@]3(CCCNC3)C2)cc1`, the max response in assay [1] was 3.77%.

As for `O=C(O)[C@@H]1CSC(c2cccnc2)N1` (stereo not given in full), in assay [1], the max response was 25.6%.

In the case of `N#C/C(=C\c1ccc(O)c(O)c1)C(N)=S`, the Potency in [2] was more than 46 µM. For the same compound, the outcome in [3] was inactive.

Consider `c1ccc(N2CCCC3(CCNCC3)C2)nc1`, for which, in [1], the max response is -3.57%.

As to `c1ccc(N2CCCC3(CCNCC3)C2)cc1`, the max response in assay [1] was -4.75%.

As to `c1cc(CN2CCCC3(CCNCC3)C2)ccn1`, the max response in [1] is 27.2%.

Consider `c1cnc(N2CCC3(CCNCC3)CC2)nc1`, for which, in assay [1], the max response is 1.49%.

Consider `C=CCN1CCc2cccc3c2C1Cc1ccc(O)c(O)c1-3` (stereo not given), for which the Potency result in assay [4], in assay [11] and in assay [13] was “inactive” in each case. Further, the Potency in [5] was 2.82 µM (active); in assay [6] it was 2 µM (active); in assay [7] it was 2.82 µM (active); in assay [8] it was 2.82 µM (active); in [9] it was 2.51 µM (active); in [10] it was 2 µM (active). Further, the Potency in assay [14] is 10.4 µM (active); in [15] it was 6.31 µM (active). Besides, the outcome in [12] and in assay [16] was inactive.

In the case of `O=C(c1ccco1)N1CCC[C@@]2(CCN(Cc3ccncc3)C2)C1`, in assay [17], the Potency was 2.51 µM (active).

Regarding `Cc1ccccc1-c1cncnc1NCCc1cnc[nH]1`, the results for the Potency in assay [2] and in assay [17] were more than 46 µM and 0.0501 µM (active), respectively. The Potency result in [18] and in assay [19] was “inactive” throughout.

On to `CN1CCN(c2ncc3ncc(=O)n(C)c3n2)CC1`, for which the Potency in [2] was more than 9.22 µM.

As to `CC(C)NC(=O)N1CC[C@@]2(CCCNC2)C1`, in [17], the Potency entry was “inactive”.

On to `N#Cc1cccc(NC(=O)N2CC[C@@]3(CCCN(C(=O)Oc4ccccc4)C3)C2)c1`, for which the Potency result in [17] is “inactive”.

Regarding `O=C(O)C1=CCCN(CCOC(c2ccc(C(F)(F)F)cc2)c2ccc(C(F)(F)F)cc2)C1`, in assay [2], the Potency is more than 46 µM. Besides, in assay [3], the result was inactive.

Turning to `CCc1c(C(=O)OC)ncc2[nH]c3cc(OC)c(OC)cc3c12`, the Potency in [2] is more than 46 µM; in assay [4], 6.31 µM (active); in [5], 7.94 µM (active); in assay [6], 12.6 µM (active); in [7] it was 12.6 µM (active); in [9], 7.94 µM (active). Besides, the Potency in assay [10] was 10 µM (active). The Potency result in [8], in assay [11], in assay [13], in assay [14], in assay [15] and in assay [20] was “inactive” in each case. The outcome in assay [12] and in assay [16] was inactive.

For `C=C(C)c1cc2cc(C(C)=O)c(O)cc2o1`, the Potency entry in [19] is “inactive”.

Regarding `CN1CCCCC1c1ccc(-c2cccnc2)nc1` (stereo not given), the Potency entry in assay [18] and in assay [19] was “inactive” throughout.

With `CCCN1CCc2cc(O)cc3c2C1Cc1ccc(O)c(O)c1-3` (stereo not given), the Potency result in [4] and in [11] was “inactive” each time. Moreover, the Potency in assay [5] was 5.01 µM (active); in assay [6], 3.16 µM (active); in [7], 2.51 µM (active); in assay [8] it was 8.91 µM (active); in assay [9] it was 3.55 µM (active); in [10], 3.55 µM (active). Besides, the Potency in assay [13] is 3.29 µM (active); in assay [14] it was 8.28 µM (active); in assay [15], 31.6 µM (active); in [20], 7.08 µM (active). Further, the outcome in assay [12] and in assay [16] was inactive.

For `c1ccc(CN2CCC3(CCNCC3)CC2)cc1`, the Potency in assay [17] was 5.01 µM (active).

Turning to `COc1c2c(cc3c1OCO3)CC[N+](C)=C2`, the Potency result in [18] and in assay [19] was “inactive” in each case.

Turning to `Clc1ccccc1-c1cncnc1NCCc1cnc[nH]1`, the Potency in assay [2] was more than 46 µM; in assay [17], 0.0126 µM (active).

As to `C/C=C/c1ccc2c(c1)OCO2`, the Potency entry in assay [18], in assay [19] and in [20] was “inactive” in each case. The call in [3] was inactive.

Regarding `C=CCc1ccc2c(c1)OCO2`, the Potency result in assay [18], in [19] and in [20] was “inactive” each time.
